Screens from PubChem BioAssay.
RAM inhibit – inhibitors of the yeast RAM network | 1.8% of 190,000 active | S. cerevisiae dse1pr::URA3 reporter, 5-FOA growth OD615, 2 d; analog-sensitive cbk1-as2 kinase mutant strain | inhibition, % at 50 µM;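 active = inhibition above a set limit, 3 SD over mean compound inhibition, cut at about 8.4% in these data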;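 also: 0% = DMSO-only wells with no growth and 100% = 10 µM 1-NA-PP1 full growth; inhibition rescues growth on 5-FOA so higher OD means more RAM inhibition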
Cl transport mod – modulates chloride dependent transport by human KCC2. 2.2% of 190,000 active. B-score of Tl+ flux slope (higher = more flux/activation; lower = inhibition) at 10 µM. AID 1456. KCC2 cells, thallium flux FluoZin-2 fluorescence;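 active = thallium flux slope and its plate-corrected score both differing from the plate sample mean at a set confidence after two filtering rounds, in either direction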;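 also: slope of fluorescence scaled to starting intensity during 10 to 20 s after thallium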
S1P3 antag – S1P3 (human) receptor antagonism. AID 485. 0.27% of 170,000 active. inhibition, % at 4.98 µM. Q99500. CHO S1P3 NFAT-BLA reporter, FRET fluorescence, antagonist mode;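 active = inhibition above the plate cutoff, the mean inhibition of test wells on that plate plus 3 SD, cut at about 28% in these data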;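 also: cells challenged with S1P at its EC80 of 0.8 µM; blue over green emission ratio from cleaved BLA substrate after 4 h stimulation; 0% = S1P-stimulated wells and 100% = unstimulated DMSO-only wells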
S1P4 ag – activates the human S1P4 receptor | activation, % at 4.98 µM | AID 1509 | 0.35% of 220,000 active | S1P4-expressing cell line, agonist reporter assay | O95977; in the data active = activation above about 11%;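 also: 0% = DMSO vehicle and 100% = reference agonist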
Target sequence (O95977 whole entry, looked up): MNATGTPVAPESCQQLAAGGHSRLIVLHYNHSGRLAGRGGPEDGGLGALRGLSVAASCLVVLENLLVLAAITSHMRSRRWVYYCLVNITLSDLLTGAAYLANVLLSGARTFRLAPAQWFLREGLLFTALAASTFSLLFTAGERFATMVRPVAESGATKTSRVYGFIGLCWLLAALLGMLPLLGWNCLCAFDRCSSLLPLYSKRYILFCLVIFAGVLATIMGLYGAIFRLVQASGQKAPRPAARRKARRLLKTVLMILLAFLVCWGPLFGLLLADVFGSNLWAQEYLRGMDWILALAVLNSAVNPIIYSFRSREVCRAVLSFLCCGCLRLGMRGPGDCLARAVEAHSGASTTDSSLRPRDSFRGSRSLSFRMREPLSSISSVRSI
S1P4 antagonist – human S1P4 receptor antagonism. S1P4-expressing cells, antagonist mode, reporter read-out. inhibition, % at 4.98 µM. AID 1510. O95977. 0.26% of 220,000 active; in the data active = inhibition above about 29%;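 also: 0% = wells stimulated with agonist and 100% = vehicle wells without agonist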
ROMK primary – modulates human ROMK potassium channel activity; B-score at 10 µM; Tet-inducible ROMK, thallium flux fluorescence; actives lie on both sides; AID 1918; 2% of 130,000 active;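 active = signal ratio slope over the read window, or its plate-corrected B-score, at least 3 SD from the plate mean, either direction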;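 also: B-score of the F/F0 ratio slope over 7 to 12 s after thallium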
Target sequence (P48048 whole entry, looked up): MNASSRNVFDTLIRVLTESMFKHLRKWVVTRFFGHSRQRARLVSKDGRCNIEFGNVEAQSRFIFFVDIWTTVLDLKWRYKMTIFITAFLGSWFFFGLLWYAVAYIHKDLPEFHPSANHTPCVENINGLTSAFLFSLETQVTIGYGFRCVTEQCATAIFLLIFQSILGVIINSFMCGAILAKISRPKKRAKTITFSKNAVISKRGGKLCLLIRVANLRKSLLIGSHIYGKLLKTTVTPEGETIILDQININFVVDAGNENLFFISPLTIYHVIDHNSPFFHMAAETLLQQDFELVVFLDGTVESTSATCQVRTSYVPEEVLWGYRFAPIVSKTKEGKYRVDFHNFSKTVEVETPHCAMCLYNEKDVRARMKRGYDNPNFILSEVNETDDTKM
KCC2 secondary – KCC2 (human) modulation, secondary assay; shares compounds with Cl transport mod; HEK293-KCC2, thallium flux, FluoZin2 fluorescence; hits give high values; normalised thallium flux (F/F0 slope) at 10 µM; 15% of 3,700 active; AID 1713;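 active = thallium flux slope above the same plate's solvent-only control mean plus 3 SD; inconclusive = the two replicate wells disagree; inactive = no significant difference from solvent-only control wells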
KCC2 bumet counter – thallium flux persisting under bumetanide in KCC2 cells, counter-screen secondary assay. 49% of 3,700 active. AID 1714. normalized thallium flux at 10 µM. shares compounds with Cl transport mod. HEK293-KCC2 + bumetanide/ouabain, thallium flux FluoZin2; hits give high values;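 active = thallium entry rate above the same plate's blocked-transporter control wells by more than 3 SD; inconclusive = the two repeat wells disagree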;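 also: raw slope of fluorescence over initial fluorescence between 10 and 20 s after thallium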
KCC2 secondary2 – confirmation of human KCC2 transport modulators | shares compounds with Cl transport mod | HEK293-KCC2, thallium flux FluoZin2 fluorescence; actives lie on both sides; F/F0 rise rate, 10–20 s post-thallium | normalized thallium flux at 10 µM | 23% of 3,700 active;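 active = thallium flux slope more than 3 SD above or below the plate's solvent-only control mean, mostly below; inconclusive = the two repeat wells disagreed; inactive = no significant shift from solvent-only controls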;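 also: raw slope with 0.1% DMSO as baseline and bumetanide as block control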
HEK293 Tl flux – counter-screen for KCC2 modulators: effect in parental HEK293 cells | thallium flux rate (normalised fluorescence) at 10 µM | AID 1716 | shares compounds with Cl transport mod | 46% of 3,700 active | thallium flux FluoZin2, ouabain; baseline-ratio fluorescence slope, 10–20 s after thallium;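 active = thallium flux rate significantly above the same plate's solvent-only control wells, beyond their mean plus 3 SD; inconclusive = the two replicate wells gave conflicting results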
KCC2 retest ouab – KCC2 (human) modulation, ouabain retest; shares compounds with Cl transport mod; HEK293-KCC2, thallium flux FluoZin2 fluorescence; bidirectional: low = inhibitor, high = activator; raw Tl+ flux slope (below DMSO = inhibition, above = activation) at 10 µM; 48% of 3,700 active;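 active = thallium flux slope beyond 3 SD from same-plate DMSO control mean in most replicates, usually higher, sometimes lower; inconclusive = repeat tests gave conflicting results; inactive = no significant difference from controls in most replicates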;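 also: slope of initial-normalized fluorescence between seconds 10 and 20 after thallium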
HEK counter2 – parental HEK flux effect, counter-screen 2. shares compounds with Cl transport mod. HEK293 parental, thallium flux FluoZin-2 fluorescence slope. thallium flux slope at 10 µM. 33% of 3,700 active. AID 1718;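 active = thallium flux slope above the same plate's solvent-control mean plus 3 SD in both duplicate wells; inconclusive = duplicate wells that disagreed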;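 also: run without ouabain in cells lacking the KCC2 cotransporter; slope of fluorescence scaled to its starting value between 10 and 20 s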
* marks the source's active call; other numbers are inactive results. Shown are actives, neighbours in structure and some others; about 5.1% of the full set was active somewhere.

Results for CC(C)Cn1cc(C(=O)N2CCN(c3ccccn3)CC2)c2c3ccccc3n(C)c2c1=O ?
RAM inhibit: 1; S1P3 antag: 18; S1P4 ag: 2; S1P4 antagonist: -25; KCC2 secondary: 0.009; KCC2 bumet counter: 0.0059; KCC2 secondary2: 0.03; HEK293 Tl flux: 0.0068; KCC2 retest ouab: 0.034; HEK counter2: 0.01

How did CC1Cc2ccccc2N1C(=O)/C=C/c1cccc(F)c1 (stereo unspecified) do in these assays?
RAM inhibit: 1; Cl transport mod: -4.4*; S1P3 antag: 16; S1P4 ag: 1; S1P4 antagonist: -22; ROMK primary: 0.015; KCC2 secondary: 0.0065; KCC2 bumet counter: 0.0051; KCC2 secondary2: 0.023*; HEK293 Tl flux: 0.0071; KCC2 retest ouab: 0.015*; HEK counter2: 0.01

What do the screens show for `CC1(C)CC2(CCO1)C(Nc1ccccc1)=NC(=S)N2c1ccccc1` (stereo unspecified)?
Cl transport mod: 14*; S1P3 antag: -6; S1P4 ag: 1; S1P4 antagonist: -5; ROMK primary: -0.66; KCC2 secondary: 0.014*; KCC2 bumet counter: 0.034*; KCC2 secondary2: 0.035; HEK293 Tl flux: 0.021*; KCC2 retest ouab: 0.029; HEK counter2: 0.014*

Results for O=C(NCCCO)C(=O)NCc1ccncc1 ?
RAM inhibit: 3; Cl transport mod: 0.089; S1P3 antag: -17; S1P4 ag: 1; S1P4 antagonist: -16; ROMK primary: 1.8

How did CCCn1c(=O)c(Br)cn(-c2ccccc2C)c1=O do in these assays?
Cl transport mod: -1.5; S1P3 antag: 5; S1P4 ag: 1; S1P4 antagonist: -22; ROMK primary: 0.76

Results for Cc1ccc(CNC(=O)c2cc(COc3c(F)cccc3F)on2)s1 ?
RAM inhibit: 4; S1P3 antag: 1; S1P4 ag: 0; S1P4 antagonist: -2; ROMK primary: 0.12; KCC2 secondary: 0.0068; KCC2 bumet counter: 0.0064; KCC2 secondary2: 0.033; HEK293 Tl flux: 0.0037; KCC2 retest ouab: 0.015*; HEK counter2: 0.011

Results for Cc1ccc(OC(=O)c2oc3ccc(F)cc3c2C)c(C)c1 ?
RAM inhibit: 4; S1P4 ag: 1; S1P4 antagonist: -5

Results for COc1ccc(CNC(=O)C2CCC(CNc3c(N4CCC(C)CC4)c(=O)c3=O)CC2)cc1 (stereo unspecified) ?
Cl transport mod: 0.39; S1P3 antag: -9; S1P4 ag: -1; S1P4 antagonist: 15; ROMK primary: 2.1

What do the screens show for `CCc1cc2c(SCC#N)ncnc2s1`?
RAM inhibit: 0; Cl transport mod: 6.1*; S1P3 antag: -8; S1P4 ag: 0; S1P4 antagonist: -16; ROMK primary: 0.49; KCC2 secondary: 0.0066; KCC2 bumet counter: 0.017*; KCC2 secondary2: 0.036; HEK293 Tl flux: 0.017*; KCC2 retest ouab: 0.027*; HEK counter2: 0.017*

How did O=C(OC(C(=O)NC1CCCC1)c1cccnc1)C1=Cc2ccccc2OC1 (stereo unspecified) do in these assays?
RAM inhibit: 2; Cl transport mod: -3.2*; S1P4 ag: 0; S1P4 antagonist: -3; KCC2 secondary: 0.0084; KCC2 bumet counter: inconclusive; KCC2 secondary2: 0.033; HEK293 Tl flux: 0.0077; KCC2 retest ouab: 0.018; HEK counter2: 0.011

What do the screens show for `Cn1c(SCC(=O)NCCN2C(=O)CSC2=O)nc2ccccc2c1=O`?
RAM inhibit: 1; Cl transport mod: 6.4*; S1P3 antag: -2; S1P4 ag: 0; S1P4 antagonist: -8; KCC2 secondary: 0.019; KCC2 bumet counter: 0.013*; KCC2 secondary2: inconclusive; HEK293 Tl flux: 0.012*; KCC2 retest ouab: 0.02; HEK counter2: 0.017*

How did CC(=O)Nc1ccc(OCC(O)CNC2CCCC2)cc1 (stereo unspecified) do in these assays?
RAM inhibit: 0; S1P4 ag: 2; S1P4 antagonist: -11; ROMK primary: 0.83; KCC2 secondary: 0.0077; KCC2 bumet counter: inconclusive; KCC2 secondary2: 0.029; HEK293 Tl flux: inconclusive; KCC2 retest ouab: 0.018; HEK counter2: 0.011

What do the screens show for `O=C1NC(=O)/C(=C\c2ccccc2Oc2ccc(F)c(F)c2)S1`?
RAM inhibit: 5; Cl transport mod: -4.3; S1P4 ag: 0; S1P4 antagonist: -7

How did CC(C)Cn1c(-c2ccc(C#N)cc2)nc2c1c(=O)[nH]c(=O)n2CC(C)C do in these assays?
RAM inhibit: 3; S1P4 ag: -3; S1P4 antagonist: -3; ROMK primary: -0.74; KCC2 secondary: 0.01; KCC2 bumet counter: 0.0047; KCC2 secondary2: 0.032; HEK293 Tl flux: 0.0075; KCC2 retest ouab: 0.019; HEK counter2: 0.01

Results for COc1ccc(NCC(=O)N/N=C(\C)c2cc3ccccc3o2)cc1 ?
RAM inhibit: 0; Cl transport mod: 0.3; S1P3 antag: 0; S1P4 ag: -1; S1P4 antagonist: 14; ROMK primary: -0.51

Results for COc1ccc(OC)c(C(=O)COC(=O)c2ccccc2O)c1 ?
RAM inhibit: 8.7*; S1P3 antag: -23; S1P4 ag: -3; S1P4 antagonist: 3; ROMK primary: -0.11; KCC2 secondary: 0.0063; KCC2 bumet counter: 0.0059; KCC2 secondary2: 0.028; HEK293 Tl flux: 0.0064; KCC2 retest ouab: 0.023*; HEK counter2: inconclusive

What do the screens show for `CCCCn1nnnc1NCc1ccc(C)s1`?
RAM inhibit: 0; Cl transport mod: 0.16; S1P4 ag: 2; S1P4 antagonist: -14

Results for CSCCC(=O)N1CCCC(CNC(=O)c2ccc(-c3ccccc3)cc2)C1 (stereo unspecified) ?
RAM inhibit: 1; Cl transport mod: -5.8*; S1P3 antag: 8; S1P4 ag: 2; S1P4 antagonist: -8; ROMK primary: 0.074; KCC2 secondary: 0.006; KCC2 bumet counter: 0.0049; KCC2 secondary2: 0.021*; HEK293 Tl flux: 0.0075; KCC2 retest ouab: 0.013*; HEK counter2: 0.01

How did CCC(=O)c1ccc(N2CCN(C(=O)COc3ccc(F)cc3)CC2)c(F)c1 do in these assays?
RAM inhibit: 2; S1P3 antag: 23; S1P4 ag: 2; S1P4 antagonist: 0; ROMK primary: -1.8
